Test results: PubChem BioAssay (NCATS)
“And” between values parts separate entries of the source, which are not always exact repeats. Identical values can stand only once. Records with an inconclusive call do not appear. The source made the active and inactive calls. The call rests on the fitted dose curve; in most records, active means well fitted cell-killing curve with a large enough effect; inconclusive means small, poorly fitted or top-dose-only effect, or effect the other way; inactive means no such curve, though single readings can be large or run the other way.

Assay: Viability qHTS for spleen associated tyrosine kinase inhibitor (SYKi) drug resistant MV4-11 cells (AID 1963824); further: nearly all actives have a fitted effect of over 35% in size
Conditions: SYKi-resistant MV4-11 viability, CellTiter-Glo, 72 h; series mostly up to 45 µM; viability, % of control: at the top concentration
Text: Department of Medicine, Hematology/Oncology
University Hospital Frankfurt, Germany.
Trials have shown promising clinical activity of the selective SYK inhibitor entospletinib in patients with high expressing HOXA9/MEIS1 acute leukemias. As the development of resistance mechanisms is a common problem in the use of targeted drugs, we performed a chemical library screen to identify drug sensitivities in SYK inhibitor resistant AML cells. […] Glucocorticoids are potent immunosuppressants which work in part by inhibiting the transcription of cytokine genes.
Described herein is a viability screen to look for activity in the SYK inhibitor drug resistant cell line against four NCATS compound libraries (MIPE 5.0, NPC, NPACT, and Kinase) totaling 11372 compounds. Active hits were reacquired for confirmation and further secondary assay testing.
SEQUENCE No. (e.g., 1, 2, 3, etc.); […] (e.g., Cells, Incubation, Reagent, etc.); VALUE; DESCRIPTION.
1; Media; 2uL; white, solid-bottom Corning assay plate.
2; Compounds; 23nL; Echo acoustic dispenser.
3; Cell; 5uL; 500 cells per well.
4: Incubation; 72hr; 37 C, 5% CO2, 95% humidity.
5; Reagent; 3uL; CellTiter-Glo reagent (Promega).
6; Incubation; 10min; room temperature.
7; Detection; Luminescence; ViewLux plate reader (PerkinElmer).
NOTES (numbers refer to Sequence numbers above
1. Quantitative high-throughput screening (qHTS) of small molecule compounds was conducted on drug resistant SYKi MV4-11 cell line.
2. Twenty-three nanoliter of small molecule compounds were added to each assay plates using the Echo acoustic dispenser (Beckman Coulter).
3. Cells were seeded into the assay plates at a final density of 500 cells in 5uL of media per well using the Multidrop Combi dispenser.
4. Plates were covered with stainless steel gasketed lids and incubated for 72 hours at standard cell culture conditions.
5. Viability was assessed by adding 3uL of CellTiter-Glo detection reagent (Promega).
6. Plates were covered with gasket lids and incubated for 10 minutes at room temperature.
7. Luminescence was measured on a ViewLux plate reader (PerkinElmer).
Potency means the concentration at half of the fitted maximal effect.

SMILES | Potency | viability, % of control
Cc1ccc(NS(=O)(=O)c2cc3c(cc2F)NC(=O)CC3)cc1Cl | 16.4 µM (active) | 
COc1cc2ncnc(Nc3cccc(I)c3)c2cc1OC | 2.91 µM (active) and 13 µM (active) | 
COc1cc(/C=C/C(=O)OCC2OC(OC3(CO)OC(CO)C(O)C3O)C(O)C(O)C2O)ccc1O (stereo not given) |  | 97.3% [at 17.3 µM] (inactive)
C=C1CC2OC(=O)C(COC)C2C(OC(=O)/C(C)=C\C)CC2(C)OC1=CC2=O (stereo not given) | 0.805 µM (active) | 
O=C(O)c1ccccc1Nc1cccc(C(F)(F)F)c1 |  | 80.3% (inactive)
CC(=O)Nc1cccc2c1c(Sc1ccc(Cl)cc1)c(C)n2CC(=O)O |  | 65.2% (inactive)
COc1cc(NC(=O)Nc2cccc(CNC(=O)O[C@H]3CCOC3)c2)ccc1-c1cnco1 | 0.82 µM (active) | 
c1ccc(N2CCN(CCc3nn[nH]n3)CC2)cc1 |  | 82% (inactive)
CC(=O)O[C@H]1CC[C@@]2(CI)C(=CC[C@@H]3[C@@H]2CC[C@]2(C)[C@@H]([C@H](C)CCCC(C)C)CC[C@@H]32)C1 |  | 83% [at 9.25 µM] (inactive)
C=CC(=O)Nc1cccc(Oc2nc(Nc3ccc(N4CCN(C)CC4)cc3)ncc2Cl)c1 | 517 nM (active) and 525 nM (active) | 
CSCC1OC(n2cnc3c(N)ncnc32)C(O)C1O (stereo not given) |  | 76.5% (inactive)
Cc1nc(CN(C)c2ncnc3ccc(-c4ccc5c(c4)OCO5)cc23)cs1 | 5.8 µM (active) | 
C[C@]12C=CC(=O)C=C1[C@@H](F)C[C@@H]1[C@@H]2[C@@H](O)C[C@@]2(C)[C@H]1CC[C@]2(O)C(=O)CO |  | 79.9% (inactive)
Cc1nc2cc(C(=O)NCc3ccccn3)nn2c(C)c1Cc1cccc(Cl)c1 | 20.6 µM (active) | 
Cn1cc(-c2cc(Oc3cc(F)c(NC(=O)C4(C(=O)Nc5ccccc5)CC4)cc3F)ccn2)cn1 | 0.461 µM (active) | 
O=C1c2ccccc2CCc2ccccc21 |  | 98.3% (inactive)
C=C1C(=O)O[C@@H]2[C@H]1CC(=O)[C@H](C)[C@@](O)(C(=O)/C=C/C)[C@H]2OC(=O)C(C)CC (stereo not given in full) | 0.508 µM (active) | 
C=C1CC[C@H]2[C@@](C)(CCC(OC3OC(CO)C(O)C(O)C3O)[C@@]2(C)CO)C1C(=O)CC1=CCOC1=O (stereo not given in full) |  | 85.6% [at 17.3 µM] (inactive)
CNC(=O)Nc1ccc(-c2nc(N3CC4CCC(C3)O4)c3cnn(C4CCC5(CC4)OCCO5)c3n2)cc1 | 0.166 µM (active) | 
CNC1CCCN(c2c(F)cc3c(=O)c(C(=O)O)cn(C4CC4)c3c2OC)C1 (stereo not given) |  | 106% (inactive)

SMILES | Potency | viability, % of control
CCC[C@@]1(CCc2ccccc2)CC(O)=C([C@H](CC)c2cccc(NS(=O)(=O)c3ccc(C(F)(F)F)cn3)c2)C(=O)O1 | 23.1 µM (active) | 
CN(C)CCn1nnnc1SCC1=C(C(=O)O)N2C(=O)[C@@H](NC(=O)Cc3csc(N)n3)[C@H]2SC1 |  | 97.8% (inactive)
COc1ccc(-c2ccc3c(N4CCOC[C@@H]4C)nc(N4CCOC[C@@H]4C)nc3n2)cc1CO | 0.148 µM (active) | 
C=C1C(=O)[C@@]23C(CC[C@@H]1[C@H]2O)[C@@]12CO[C@]3(O)[C@@H](O)[C@@H]1C(C)(C)CC[C@@H]2O (stereo not given in full) | 1.3 µM (active) | 
COc1ccc(CC2NCCc3c2[nH]c2ccc(C)cc32)cc1OC (stereo not given) | 7.31 µM (active) | 
C=C1C(=O)O[C@@H]2C3C(=C(C)[C@@H](O)[C@@H](OC(=O)/C(=C/C)COC(C)=O)[C@@H]12)C(=O)[C@H]1O[C@@]31C (stereo not given in full) | 3.55 µM (active) | 
O=C1NC(c2cccc([N+](=O)[O-])c2)=CCN1c1ccccc1O |  | 61.4% [at 17.3 µM] (inactive)
COCCc1ccc(OCC(O)CNC(C)C)cc1 (stereo not given) |  | 106% (inactive)
CC1C(=O)OCC2=CC[N+]3([O-])CCC(OC(=O)C(C)(O)C1(C)O)C23 (stereo not given) |  | 91.1% (inactive)
O=C(CCN1CCN(C(=O)OCc2cc(Cl)cc(Cl)c2)CC1)c1ccc2[nH]c(=O)oc2c1 | 16.6 µM (active) | 
COC1CC(C(=O)c2ccc3c(N)ncc(-c4ccc(-c5cnn(C)c5)cc4)c3n2)C1 (stereo not given) | 0.296 µM (active) | 
O=C(CC(c1ccccc1)c1ccccc1)N1CCN(C(c2ccccc2)c2ccccc2)CC1 | 10.3 µM (active) | 
C=C1C(O)C[C@@H]2C(C(=O)O)=CO[C@@H](O[C@@H]3O[C@H](CO)[C@@H](O)[C@H](O)[C@H]3OC(=O)c3ccc(O)cc3)[C@H]12 (stereo not given in full) |  | 85.3% [at 17.3 µM] (inactive)
CN(C)/N=N/c1nc[nH]c1C(N)=O |  | 90.1% (inactive)
CONC(=O)Nc1ccc(-c2sc3c(c2CN(C)Cc2ccccc2)c(=O)n(-c2ccccc2)c(=O)n3Cc2c(F)cccc2F)cc1 | 16.6 µM (active) | 
CN1[C@@H]2CC[C@H]1CC(NC(=O)n1c(=O)[nH]c3ccccc31)C2 (stereo not given in full) |  | 98.7% (inactive)
CC(=O)OCC(CCn1cnc2cnc(N)nc21)COC(C)=O |  | 106% (inactive)
CC(C)C1=CC2=CCC3[C@](C)(CCC[C@@]3(C)C(=O)O)C2CC1O (stereo not given in full) |  | 89.1% (inactive)
CC12CC(O)C(O)C=C1c1cc(O)cc(O)c1C(=O)O2 (stereo not given) |  | 69.1% (inactive)
CCOc1ncc(S(=O)(=O)N2CCN(CC)CC2)cc1-c1nc2c(CC)n(CCOC)nc2c(=O)[nH]1 |  | 87.6% (inactive)
